A selection: hits, their analogues and other compounds. The true share with any hit is near 4.5%.
DAX1 inh-1 – blocks DAX1 repression of SF-1 activated StAR promoter; AID 652010; HEK293T StAR-luciferase reporter, SF-1/DAX-1 repression relief; actives 1.1% (n = 370,000); inhibition, % at 6.8 µM;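 active = inhibition above the mean over all tested compounds plus 3 SD, cut at about 3.6% in these data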;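 also: higher inhibition means more luminescence from relief of DAX-1 repression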
ssDAF-12 act – S. stercoralis DAF-12 activation, primary screen; HEK293 ssDAF-12/GRIP1 lit1-tk-luc reporter, luminescence; % of 3 µM dafachronic acid response; activation, % at 6.8 µM; actives 1% (n = 370,000);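 active = activation above the mean over all tested compounds plus 3 SD, cut at about 0.9% in these data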
hgDAF-12 ag – agonists of H. glycines DAF-12 nuclear receptor | HEK293 GAL4-hgDAF12 UAS-luciferase reporter, agonist luminescence; normalized to butyrate control | activation, % at 6.8 µM | actives 1.8% (n = 370,000) | AID 687014;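 active = activation above a cutoff set at the mean of all screened compounds plus 3 SD, cut at about 10% in these data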
DAX1 inh-2 – inhibits human nuclear receptor DAX1. AID 504766. actives 0.99% (n = 340,000). P51843. HEK293 Gal4-DAX1 luciferase reporter, luminescence. inhibition, % at 6.75 µM;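 active = inhibition above the mean over all tested compounds plus 3 SD, cut at about 4.2% in these data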;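 also: inhibition shows as a rise in luminescence from relieved DAX1 repression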
hcDAF12 agonist – H. contortus DAF-12 activation, primary screen | AID 652067 | activation, % at 6.8 µM | actives 1.4% (n = 370,000) | HEK293 hcDAF-12 lit1-tk-luc reporter, luminescence; 0% DMSO, 100% Δ7-dafachronic acid;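 active = activation above the mean of all tested compounds plus 3 SD, cut at about 5.5% in these data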
FXN GAA850 act – frataxin GAA850 promoter activation | actives 0.56% (n = 360,000) | activation, % at 6 µM | HEK293 lucGAA850 FXN promoter luciferase reporter, 24 h; percent of 10 µM SAHA response | AID 540364;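 active = activation above the average of all compounds screened plus 3 SD, cutoff fixed separately per campaign, cut at about 7.5% in these data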
DAX1 conf – NR0B1 (human) inhibition, confirmation; shares compounds with DAX1 inh-1; HEK293T StAR-promoter luciferase reporter, SF-1/DAX-1 repression; inhibition, % at 6.8 µM; actives 87% (n = 2,400);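 active = inhibition above the average of every tested compound plus 3 SD, cut at about 3.8% in these data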;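 also: active compounds raise luminescence by relieving repression of the StAR reporter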
Target sequence (P51843 whole entry, looked up): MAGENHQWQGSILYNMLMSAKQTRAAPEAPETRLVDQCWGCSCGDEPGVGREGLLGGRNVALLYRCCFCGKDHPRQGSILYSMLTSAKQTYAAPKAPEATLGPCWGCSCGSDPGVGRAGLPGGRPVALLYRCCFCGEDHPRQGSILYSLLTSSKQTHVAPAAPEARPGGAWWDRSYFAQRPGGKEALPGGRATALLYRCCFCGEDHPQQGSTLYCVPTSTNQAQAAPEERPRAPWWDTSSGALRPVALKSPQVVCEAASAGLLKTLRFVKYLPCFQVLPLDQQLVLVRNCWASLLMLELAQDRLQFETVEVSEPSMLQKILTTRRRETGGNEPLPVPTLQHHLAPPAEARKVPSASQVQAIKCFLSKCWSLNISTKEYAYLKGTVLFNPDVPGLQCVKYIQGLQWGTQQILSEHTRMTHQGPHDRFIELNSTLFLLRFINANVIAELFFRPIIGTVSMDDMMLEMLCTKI
SF1 AF2mut Luc – nonselective inhibitor or artifact in SF-1 mutant DAX1 counter-screen; inhibition, % at 6.8 µM; shares compounds with DAX1 inh-1; HEK293 StAR-luciferase, SF-1 AF2 mutant, luminescence; actives 78% (n = 2,400);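 active = inhibition above the mean of all tested compounds plus 3 SD, cut at about 3% in these data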
Numbers stand for hits; - = inactive; . = no result shown.

SMILES	DAX1 inh-1	ssDAF-12 act	hgDAF-12 ag	DAX1 inh-2	hcDAF12 agonist	FXN GAA850 act	DAX1 conf	SF1 AF2mut Luc
COc1ccc(-c2ccc(NC(=O)c3ccc(Br)o3)cc2)nn1	5.2	-	-	-	-	-	5.6	4.2
COc1ccccc1CCNC(=O)COc1cccc2c1OC(C)(C)C2	4.6	-	-	-	-	-	-	-
CC1(C)CC(=O)C2=C(C1)Nc1cc3c(cc1C2c1ccc(F)cc1)OCO3 (stereo unspecified)	-	-	-	-	-	-	.	.
CCOc1ccc(N=C(C)C2=C(O)c3ccccc3C2=O)cc1	-	-	-	-	-	-	.	.
COc1ccccc1NCC(=O)N/N=C/C=C/c1ccccc1	-	-	-	-	-	-	.	.
Nc1c(C(=O)Nc2ccc3c(c2)OCCO3)nnn1Cc1ccccc1Cl	7.0	-	-	-	-	-	9.1	5.5
Cc1ccc(NC(=O)COc2ccc3c(c2)OCO3)c(Cl)c1	5.0	-	13.2	-	-	-	9.2	4.3
Cc1cc(NC(=O)c2ccc(S(=O)(=O)N(C)C)cc2)no1	-	-	-	-	-	-	.	.
COC(=O)c1sccc1NC(=O)Nc1ccc(C)cc1	8.5	1.4	13.2	-	5.9	-	4.6	-
COCCCN1CC(=O)N2C(c3cccc(C)c3)c3[nH]c4ccccc4c3C[C@H]2C1=O (stereo partly specified)	-	-	-	-	-	-	.	.
O=C1NCCN/C1=C\C(=O)c1ccccc1	-	-	-	-	-	-	.	.
COc1cccc(-c2cnc(C(O)c3ccc(-c4ccccc4)cc3)[nH]2)c1 (stereo unspecified)	-	-	-	.	-	-	.	.
CC(C)C(C(=O)NCc1ccccc1)N1CCN(CCN2CCOCC2)CC1 (stereo unspecified)	-	-	-	.	-	.	.	.
Cc1cc(N2CCN(CC(C)(C)O)C[C@H]2C)ccc1N1CCN(Cc2ccccc2)[C@@H](C)C1	-	-	-	.	-	.	.	.
O=C(Nc1ccc2c(c1)OCCO2)c1ccc(Br)s1	5.9	1.5	12.5	-	5.8	-	13.8	5.6
Cc1ccccc1NC(=O)[C@@H]1CC(=O)O[C@@H]1c1ccccc1	-	-	-	.	-	.	.	.
COC(=O)c1sc2ncccc2c1OCc1c(Cl)cccc1Cl	-	-	-	-	-	-	.	.
CC(C)c1nnc(NC(=O)c2ccc3ccccc3c2)s1	12	-	13	-	5.7	-	13	8.1
COc1ccc(NC(=O)NC(=O)c2ccccc2)cc1	-	-	-	-	-	-	.	.
CCCn1cnc2cc(NCc3ccccn3)ccc21	5.0	-	-	-	-	-	3.8	-
COc1ccccc1C(=O)Nc1nnc(SCC(=O)NCC2CCCO2)s1 (stereo unspecified)	10.1	-	11.1	-	-	-	9.6	9.2
NC(=Nc1cccc(F)c1)NC(=O)OCc1ccccc1	5.2	-	-	.	-	.	5.2	3.6
CCc1sc(C(=O)Nc2ccc3c(c2)OCO3)cc1C	7.6	-	11	-	-	-	9.3	6.5
COc1c(C=O)c2c(c(OC)c1OC)-c1ccc(OC)c(=O)cc1C(NC(C)=O)CC2 (stereo unspecified)	5.1	-	-	-	-	-	21.0	-
CCN1CCCCC(NC(=O)c2ccc(Cl)cc2Cl)C1=O (stereo unspecified)	-	-	-	.	-	.	.	.
Cc1ccnc(NC(=O)c2cccc(S(=O)(=O)N3CCN(c4ccccc4)CC3)c2)c1	13	-	-	-	-	-	4.0	-
O=C(CSc1nnc(-c2ccccc2F)o1)N1CCNC1=O	7.7	-	-	-	-	-	11.4	6.8
